Pf growth 96h – P. falciparum growth inhibition at 96 hours; P. falciparum luciferase reporter growth, 96 h; Potency, µM (highest dose often 28.7 µM), inactives show at the highest dose activity change, negative = inhibition, hits mostly inhibitors; hit rate 6.9% among 320,000
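Parasite growth measured via integrated firefly luciferase reporter in P. falciparum. Infected erythrocytes at 2% hematocrit, 0.05% parasitemia final were treated 96 hours at 37 C under 5% CO2, and luminescence was read.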
HCV inhibitor – inhibitors of hepatitis C virus infection. hit rate 3.4% among 340,000. Huh7.5.1 HCVcc-Cre infection, luciferase reporter, 44 h. Potency, µM (highest dose often 41.8 µM), for the others: at the highest dose activity change, negative = inhibition, usual class: inhibitors
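After 44 h co-culture of compound, cells and HCVcc-Cre (~0.5 moi), substrate is added for 15 min at room temperature and luciferase measured over 15 sec. Cells were seeded at 1,000/well and pre-cultured 4 h.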
AMA1-RON2 inh – disrupts binding of P. falciparum AMA1 to RON2; AlphaScreen AMA1-biotinylated RON2 peptide binding; Potency, µM (titrated, usually from 58.2 µM), without a hit: top-dose activity change, negative = inhibition, actives largely listed as inhibitors; hit rate 0.2% among 360,000;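 note: 0% = vehicle wells and -100% = peptide control; nearly all actives have a fitted effect of over 45% in size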
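AMA1 (3D7) with his tag at 25 nM final met compounds first, then biotinylated RON2 peptide at 25 nM; detection used donor plus acceptor beads, 10 µg/mL apiece, read by AlphaScreen after 30 min at room temperature.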
Pf growth 48h – inhibits P. falciparum growth in the first generation, 48 h. P. falciparum luciferase growth in erythrocytes, 48 h. Potency, µM (highest dose often 28.7 µM), for the others: at the highest dose activity change, negative = inhibition, actives largely listed as inhibitors. hit rate 5.9% among 310,000
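In quantitative HTS format, infected erythrocytes bearing luciferase-reporter parasites were treated for a single generation at 37 C. Luminescence after adding detection reagent served as the growth measure.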
An asterisk follows results filed as active; i = inactive; ? = inconclusive; nt = no result given; ! = not confirmed by another sample; [ ] = remark or other dose. Sampled rows, rich in hits. Any-hit rate of the full collection: about 11%. Calls come from the whole dose curve; as a rule, active = well fitted curve in the direction sought with a large enough effect; inconclusive = small, poorly fitted or top-dose-only effect, or another doubt; inactive = no such curve, though single readings can be large; an effect the other way counts as inactive or inconclusive. Unless noted, % is set by controls: 0 for no effect and ±100 for the full control effect; potency is the fitted concentration of half-maximal effect.

SMILES	Pf growth 96h	HCV inhibitor	AMA1-RON2 inh	Pf growth 48h
COc1ccccc1NS(=O)(=O)c1ccc(C(=O)N2CCN(c3ccccn3)CC2)cc1	nt	11.2µM*	-20.0%	nt
Cc1ccc(C)n1-c1ccc(N2CCOCC2)c([N+](=O)[O-])c1	?	-5.8%	-6.1%	?
COc1cc(NC(=O)C2CCCN(S(=O)(=O)c3ccc4c(c3)oc(=O)n4C)C2)cc(OC)c1 (stereo unspecified)	-85.3%	-22.2%	13.1%	nt
Cc1c(C(=O)NCc2ccc3c(c2)OCO3)sc(=O)n1Cc1cccc(F)c1	nt	nt	-15.1%	nt
Cc1ccc(S(=O)(=O)CCC(=O)OCC(=O)NC(C)c2ccccc2)cc1 (stereo unspecified)	4.2%	25.9%	5.2%	0.9%
O=C(/C=C/c1cccc(Br)c1)NCc1ccncc1	-13.3%	-8.6%	6.1%	-9.2%
COc1ccc(N(CC(=O)Nc2cc(C)ccc2C)S(=O)(=O)c2ccccc2[N+](=O)[O-])c(OC)c1	37.6%	-19.9%	6.0%	2.94µM*
COc1ccc(-c2nc3ccccc3n2Cc2ccccc2)cc1	?	-7.9%	-3.2%	nt
C#CCOc1ccccc1CNc1ccccc1	-0.5%	-2.3%	-1.2%	4.6%
COC(=O)c1ccc(S(=O)(=O)NCCSc2nnc3c4ccccc4n(C)c3n2)cc1	-2.2%	10µM*	-4.3%	?
CCOC(=O)[C@H](CCc1ccccc1)N[C@@H](C)C(=O)N1CCC[C@H]1C(=O)O	6.01µM*!	?	0.0%	-25.5%
Cc1ccnc(NC(=O)c2cccc(S(=O)(=O)N3CCCC3)c2)c1	40.8%	13.9%	8.9%	48.5%
C/C(=C\c1ccccc1F)C(=O)c1c(C)cc(C)[nH]c1=O	?	19.9%	-7.1%	-6.9%
COc1ccc(OC)c(S(=O)(=O)N(C(C)=O)c2ccc3oc(=O)sc3c2)c1	?	15.3%	6.1%	17.8%
CC(C)NC(=O)CN1CCN(Cc2nc(C(c3ccccc3)c3ccccc3)no2)CC1	-25.6%	14.1%	-5.2%	9.28µM*
O=C(CN(Cc1ccc2c(c1)OCO2)C(=O)CNC(=O)c1ccco1)NC1CCCCC1	7.38µM*	-0.4%	0.0%	8.4%
O=C(NC(=O)c1ccccc1)OCCN1C(=O)c2ccccc2C1=O	?	13.6%	-1.6%	?
CC1CCN(C(=O)c2cc3nc(-c4ccccc4)cc(-c4ccccc4)n3n2)CC1	6.57µM*	?	39.6%	nt
COc1ccccc1N(C)S(=O)(=O)c1ccc(C(=O)OCC(=O)c2c[nH]c3ccccc23)cc1	?	-2.5%	0.9%	?
CCCn1c(=S)[nH]c2cc(C(=O)N3CCN(c4ccccc4)CC3)ccc2c1=O	nt	nt	-4.7%	nt
Cc1ccc(NS(=O)(=O)c2cccc(C(=O)NCC(c3ccco3)N3CCCC3)c2)cc1 (stereo unspecified)	?	?	20.5%	13.1µM*
CCN(CC)CCCN=C(C)c1c(O)n(C2CCCCC2)c(=O)[nH]c1=O	6.57µM*	-1.8%	-0.4%	4.2%
Cc1ccc(NC(=O)CN2C(=O)CN(C)C2=O)cc1S(=O)(=O)N1CCCCC1	-27.6%	-25.9%	18.3%	-5.5%
CC1(c2nnc(-c3cccc(Cl)c3)o2)CC(c2ccccc2F)=NO1 (stereo unspecified)	nt	8.4%	31.5%	nt
CCCN(CCC)CCCNC(=S)Nc1ccc2nc(N3CCCC3)cc(C)c2c1	?	10µM*	-1.0%	1.47µM*
SMILES	Pf growth 96h	HCV inhibitor	AMA1-RON2 inh	Pf growth 48h
Cc1cccc(C)c1NC(=O)CN(C)C(=O)c1ccc2nc[nH]c2c1	8.7%	-4.6%	-2.1%	27.5%
CCOC(=O)C1CCCN(C(=O)c2ccc(S(=O)(=O)N3CCCC3)cc2)C1 (stereo unspecified)	-3.5%	?	19.2%	-7.0%
O=C(CCCSc1nc(-c2ccco2)cc(C(F)(F)F)n1)NCC1CCCO1 (stereo unspecified)	311.8%	?	-5.3%	?
Cc1ccc2c(c1)C1CN(C)CCC1N2S(=O)(=O)c1cc(C(F)(F)F)ccc1Cl (stereo unspecified)	-120.2%	?	-7.7%	9.28µM*
O=C(c1cc(-c2ccccc2)n[nH]1)N1CCc2c([nH]c3ccccc23)C1c1ccccn1 (stereo unspecified)	8.28µM*	?	-29.6%	?
CCn1cc(CN2CCCC(C(=O)Nc3ccc(-c4nc5ccccc5[nH]4)cc3)C2)c(C)n1 (stereo unspecified)	26.4%	-18.3%	-12.3%	2.08µM*
CCCCCCN(C(=O)CCCN1C(=O)NC(c2ccc(-c3ccccc3)cc2)C(C(=O)OCc2ccccc2)=C1C)C(C)C(=O)NCCCC (stereo unspecified)	nt	?	9.3%	nt
COc1ccc(-c2n[nH]c(C)c2-c2ccc(Cl)cc2)c(O)c1	10.4µM*	?	83.8%	8.28µM*
O=c1c2cc(Cl)ccc2[nH]c(=S)n1Cc1cccs1	13.1µM*	?	36.2%	13.0%
COc1ccc(C2/C=C\CN(C(=O)C3CC3)CC(=O)N2Cc2ccc(F)cc2)cc1 (stereo unspecified)	54.1%	-1.2%	0.8%	35.1%
COc1ccccc1N(C(=O)c1snc(C(N)=O)c1N)C(C(=O)NCc1ccccc1)c1ccc(O)cc1 (stereo unspecified)	-20.2%	-23.1%	-7.3%	?
COc1ccc(C(C(=O)NCc2ccccc2)N(C(=O)c2snc(C(N)=O)c2N)c2ccccc2OC)cc1 (stereo unspecified)	-14.6%	?	?	5.22µM*
CN1CCN(c2ccc(S(=O)(=O)N3CCOCC3)cc2NC(=O)CSCc2ccccc2)CC1	nt	?	-23.5%	nt
O=S(=O)(c1ccc(F)cc1)n1ccc(-c2cccc(OCc3ccc(Cl)cc3Cl)c2)n1	0.147µM*	-13.8%	-4.6%	?
CCN1CCCC1CN(Cc1cc2cc(C)cc(C)c2[nH]c1=O)C(=O)Nc1ccccc1OC (stereo unspecified)	34.5%	-15.3%	-7.0%	9.28µM*
CC(C)(C)OC(=O)[C@H](Cc1ccccc1)NC(=O)c1[nH]cnc1C(=O)Nc1cccc(Cl)c1	?	-1.9%[8.37 µM]	122.6%	?
O=C(OCc1cc(=O)n2ccsc2n1)c1ccccc1NCCO	nt	-25.0%	-24.5%	nt
O=C(NCc1ccccc1)C(C1CC1)n1c(=O)c(-c2cc3ccccc3[nH]2)nc2ccccc21 (stereo unspecified)	nt	nt	78.1%	nt
CCOc1ccccc1CNC(=O)CCCn1ccc2cc(S(=O)(=O)N3CCCC3)ccc21	?	4.8%	6.7%	?
C=CCn1c(=O)c2c(nc(Br)n2Cc2ccccc2Cl)n(C)c1=O	11.7µM*	-5.3%	14.0%	?
CC1CCCN(CCCNC(=O)c2ccc3c(c2)N(Cc2ccc(F)cc2)C(=O)c2ccccc2S3=O)C1 (stereo unspecified)	11.7µM*	?	-10.8%	13.1µM*
Nc1nc(-c2c[nH]c3ccccc23)cs1	nt	-19.1%	?	?
CCN1CCN(C(=O)c2ccc(Cl)c(S(=O)(=O)N3CCCCC3)c2)CC1	?	20.0%	-12.6%	-12.5%
CCn1c2ccc(C)cc2c2nnc(SCCN3CCCCC3)nc21	-27.0%	?	4.0%	62.5%
COc1ccccc1N1CC(C(=O)Nc2nnc(SCC(=O)N3CCOCC3)s2)CC1=O (stereo unspecified)	?	12.1%	9.7%	5.2%
CC(=O)Nc1ccc(/C=N/NC(=O)CNC(=O)c2ccccc2)cc1	25.0%	5.6%	1.5%	9.8%
O=C1CCCCC1(O)Cc1ccc2c(c1)OCO2 (stereo unspecified)	nt	-3.1%	-5.1%	nt
Cc1ccc(NS(=O)(=O)c2ccc(Cl)c(NC(=S)NC(=O)C3CCCCC3)c2)cc1Cl	?	11.2µM*	25.2%	?

Assay outcomes deposited in PubChem BioAssay by National Center for Advancing Translational Sciences (NCATS).
